Reference: ChEMBL document CHEMBL1961873, “Compounds: GSK PKIS; Assays: Nanosyn kinase panel” (2012)

Experiments:
[1] = molecular target: 5'-AMP-activated protein kinase catalytic subunit alpha-2 (Homo sapiens) (UniProt P54646); conditions: at 1 µM
[2] = molecular target: T1, NUAK family SNF1-like kinase 1 (Homo sapiens) (UniProt O60285); conditions: at 0.1 µM
T1 sequence (whole entry): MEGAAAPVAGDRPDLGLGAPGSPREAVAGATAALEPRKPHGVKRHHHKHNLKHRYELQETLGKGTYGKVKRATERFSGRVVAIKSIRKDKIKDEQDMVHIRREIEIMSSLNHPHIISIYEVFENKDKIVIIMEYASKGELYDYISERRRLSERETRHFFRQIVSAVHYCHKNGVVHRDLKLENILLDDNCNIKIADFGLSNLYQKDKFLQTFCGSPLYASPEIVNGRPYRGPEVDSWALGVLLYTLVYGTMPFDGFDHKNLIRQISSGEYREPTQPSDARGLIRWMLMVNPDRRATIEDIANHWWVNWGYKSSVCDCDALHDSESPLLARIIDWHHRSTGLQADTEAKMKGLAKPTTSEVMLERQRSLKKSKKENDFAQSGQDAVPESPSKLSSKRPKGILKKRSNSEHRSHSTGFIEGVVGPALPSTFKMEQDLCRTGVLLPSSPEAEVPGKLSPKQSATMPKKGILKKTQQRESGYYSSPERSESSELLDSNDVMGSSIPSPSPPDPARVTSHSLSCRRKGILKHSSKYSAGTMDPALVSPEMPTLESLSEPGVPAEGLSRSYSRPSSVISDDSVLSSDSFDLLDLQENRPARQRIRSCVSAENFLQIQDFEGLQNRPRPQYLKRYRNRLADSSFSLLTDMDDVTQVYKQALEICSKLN

[3] = molecular target: T1, NUAK family SNF1-like kinase 1 (Homo sapiens); conditions: at 1 µM
[4] = molecular target: T2, Serine/threonine-protein kinase BRSK1 (Homo sapiens) (UniProt Q8TDC3); conditions: at 0.1 µM
T2 sequence (whole entry): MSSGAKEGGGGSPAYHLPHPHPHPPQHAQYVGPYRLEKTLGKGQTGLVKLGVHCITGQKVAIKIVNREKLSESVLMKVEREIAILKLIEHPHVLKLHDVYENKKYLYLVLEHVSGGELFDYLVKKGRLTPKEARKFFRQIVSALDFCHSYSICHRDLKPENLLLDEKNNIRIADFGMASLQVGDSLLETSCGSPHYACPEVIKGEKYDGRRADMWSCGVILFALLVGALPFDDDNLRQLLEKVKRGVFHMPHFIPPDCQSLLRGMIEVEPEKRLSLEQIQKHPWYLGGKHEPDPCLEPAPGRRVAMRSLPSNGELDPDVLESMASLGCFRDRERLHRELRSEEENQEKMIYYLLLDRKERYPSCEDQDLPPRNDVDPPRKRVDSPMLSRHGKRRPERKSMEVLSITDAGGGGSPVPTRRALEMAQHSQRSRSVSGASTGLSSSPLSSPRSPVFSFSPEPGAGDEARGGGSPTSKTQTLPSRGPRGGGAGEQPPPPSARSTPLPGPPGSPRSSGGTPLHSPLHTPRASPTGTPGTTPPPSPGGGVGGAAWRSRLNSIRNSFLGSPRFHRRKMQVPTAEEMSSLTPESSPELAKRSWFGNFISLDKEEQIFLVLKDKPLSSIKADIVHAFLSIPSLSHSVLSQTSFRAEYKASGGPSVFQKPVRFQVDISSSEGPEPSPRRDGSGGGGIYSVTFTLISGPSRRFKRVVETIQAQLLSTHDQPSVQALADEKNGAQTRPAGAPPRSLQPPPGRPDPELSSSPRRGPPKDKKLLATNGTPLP

[5] = molecular target: T2, Serine/threonine-protein kinase BRSK1 (Homo sapiens); conditions: at 1 µM
[6] = molecular target: T3, Serine/threonine-protein kinase BRSK2 (Homo sapiens) (UniProt Q8IWQ3); conditions: at 0.1 µM
T3 sequence (whole entry): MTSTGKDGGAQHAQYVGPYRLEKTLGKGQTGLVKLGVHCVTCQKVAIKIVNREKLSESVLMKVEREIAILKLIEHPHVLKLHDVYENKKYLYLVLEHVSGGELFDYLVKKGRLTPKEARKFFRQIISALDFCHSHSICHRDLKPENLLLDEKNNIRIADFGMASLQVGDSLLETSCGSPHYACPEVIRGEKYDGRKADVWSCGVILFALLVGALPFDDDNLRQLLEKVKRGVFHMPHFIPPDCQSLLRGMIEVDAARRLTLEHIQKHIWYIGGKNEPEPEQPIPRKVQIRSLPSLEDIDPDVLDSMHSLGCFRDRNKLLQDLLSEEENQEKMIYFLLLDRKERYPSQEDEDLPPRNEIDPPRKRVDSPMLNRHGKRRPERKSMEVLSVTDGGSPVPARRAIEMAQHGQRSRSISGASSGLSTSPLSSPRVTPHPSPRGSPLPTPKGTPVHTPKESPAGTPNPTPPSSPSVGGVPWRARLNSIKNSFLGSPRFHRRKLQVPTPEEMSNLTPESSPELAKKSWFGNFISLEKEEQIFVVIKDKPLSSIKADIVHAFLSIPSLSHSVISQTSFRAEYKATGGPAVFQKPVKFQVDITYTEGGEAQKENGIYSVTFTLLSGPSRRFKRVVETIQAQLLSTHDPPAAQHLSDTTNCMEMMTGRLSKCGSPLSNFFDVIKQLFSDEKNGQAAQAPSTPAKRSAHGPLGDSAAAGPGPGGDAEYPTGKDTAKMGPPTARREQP

[7] = molecular target: T3, Serine/threonine-protein kinase BRSK2 (Homo sapiens); conditions: at 1 µM
[8] = molecular target: Calcium/calmodulin-dependent protein kinase type 1D (Homo sapiens) (UniProt Q8IU85); conditions: at 0.1 µM
Sequence of Calcium/calmodulin-dependent protein kinase type 1D (Homo sapiens) (Q8IU85 whole entry, looked up): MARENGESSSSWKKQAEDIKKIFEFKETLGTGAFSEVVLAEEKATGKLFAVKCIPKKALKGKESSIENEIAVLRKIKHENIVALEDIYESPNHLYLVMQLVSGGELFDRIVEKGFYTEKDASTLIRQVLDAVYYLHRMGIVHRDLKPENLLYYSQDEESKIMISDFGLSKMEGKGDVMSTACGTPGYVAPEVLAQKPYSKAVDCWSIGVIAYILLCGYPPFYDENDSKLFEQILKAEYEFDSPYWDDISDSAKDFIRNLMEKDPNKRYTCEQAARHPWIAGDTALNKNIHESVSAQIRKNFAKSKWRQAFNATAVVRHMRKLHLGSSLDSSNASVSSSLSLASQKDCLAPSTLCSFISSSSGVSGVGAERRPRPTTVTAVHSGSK

[9] = molecular target: Calcium/calmodulin-dependent protein kinase type 1D (Homo sapiens) (UniProt Q8IU85); conditions: at 1 µM
[10] = molecular target: Calcium/calmodulin-dependent protein kinase type II subunit alpha (Homo sapiens) (UniProt Q9UQM7); conditions: at 0.1 µM;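 further: reported values are averages (mean inhibition of CAMK2A)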
Sequence of Calcium/calmodulin-dependent protein kinase type II subunit alpha (Homo sapiens) (Q9UQM7 whole entry): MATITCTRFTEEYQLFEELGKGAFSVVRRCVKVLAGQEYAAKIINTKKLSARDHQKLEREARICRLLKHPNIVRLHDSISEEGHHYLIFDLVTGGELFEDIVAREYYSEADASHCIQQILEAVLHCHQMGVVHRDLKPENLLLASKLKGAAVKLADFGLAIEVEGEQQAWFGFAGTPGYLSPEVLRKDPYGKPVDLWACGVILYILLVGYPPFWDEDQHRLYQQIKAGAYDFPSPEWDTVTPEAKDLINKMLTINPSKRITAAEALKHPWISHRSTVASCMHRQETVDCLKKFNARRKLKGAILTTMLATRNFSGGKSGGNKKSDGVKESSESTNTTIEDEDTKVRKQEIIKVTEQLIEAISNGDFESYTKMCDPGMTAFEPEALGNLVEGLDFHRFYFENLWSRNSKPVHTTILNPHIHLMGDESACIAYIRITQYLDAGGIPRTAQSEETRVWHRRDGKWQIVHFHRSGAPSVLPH

Sequence of 5'-AMP-activated protein kinase catalytic subunit alpha-2 (Homo sapiens) (P54646 whole entry, looked up): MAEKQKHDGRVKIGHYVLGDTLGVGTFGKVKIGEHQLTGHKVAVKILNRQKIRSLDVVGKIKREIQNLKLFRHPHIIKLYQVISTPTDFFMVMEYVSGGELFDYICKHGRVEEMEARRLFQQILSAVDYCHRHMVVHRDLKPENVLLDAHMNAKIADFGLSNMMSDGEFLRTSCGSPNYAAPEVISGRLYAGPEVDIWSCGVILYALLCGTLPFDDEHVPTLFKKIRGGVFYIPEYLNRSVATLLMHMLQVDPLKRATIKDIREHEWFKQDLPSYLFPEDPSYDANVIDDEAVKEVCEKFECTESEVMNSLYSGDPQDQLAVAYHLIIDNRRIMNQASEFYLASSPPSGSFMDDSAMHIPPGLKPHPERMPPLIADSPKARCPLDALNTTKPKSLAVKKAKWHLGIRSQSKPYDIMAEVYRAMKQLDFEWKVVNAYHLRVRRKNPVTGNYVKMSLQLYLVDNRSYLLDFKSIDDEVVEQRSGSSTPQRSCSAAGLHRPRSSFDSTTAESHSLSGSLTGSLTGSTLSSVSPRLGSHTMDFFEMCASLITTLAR

SMILES | inhibition [1] | inhibition [2] | inhibition [3] | inhibition [4] | inhibition [5] | inhibition [6] | inhibition [7] | inhibition [8] | inhibition [9] | inhibition [10]
Nc1nc(-c2ccc3c(c2)C(=Cc2cc(Br)c(O)c(Br)c2)C(=O)N3)cs1 | 1.63% | 3.02% | 5.77% | 1.06% | 6.62% | 0.58% | 8.7% | 0.31% | 9% | -5.57%
COC(=O)Nc1nc2cc(Oc3ccc(NC(=O)Nc4cccc(C(=O)O)c4)cc3)ccc2[nH]1 | 2.8% | 6.73% | 8% | -1.07% | 2.91% | 2.19% | 9.32% | 0.59% | -1.87% | 1.77%
COc1ccc(COc2ccc(Cc3cnc(N)nc3N)cc2OC)cc1 | 2.37% | 3.64% | 3.71% | 4.29% | 3.19% | 2.82% | 2.49% | 3.83% | 5.51% | 3.64%
COC(=O)Nc1nc2cc(Oc3cccc(NC(=O)Nc4cc(C(F)(F)F)ccc4F)c3)ccc2[nH]1 | 3.68% | 0.14% | -3.14% | 1.74% | 1.87% | 1.38% | 2.1% | 0.54% | 4.96% | 0.56%
CCn1c(-c2nonc2N)nc2c(C#CC(C)(C)O)nc(OC[C@@H](N)c3ccccc3)cc21 | 21.1% | 28% | 94.5% | 0.41% | 4.9% | 0.42% | 5% | 0.26% | 2.9% | -2.45%
Nc1ncnc2occ(-c3ccc(NC(=O)Nc4cccc(C(F)(F)F)c4)cc3)c12 | 5.34% | 1.07% | 8.04% | 0.85% | 10.2% | 5.5% | 9.75% | 0.29% | 7.97% | 2.71%
CC1=C(C(=O)Nc2ccc3[nH]ncc3c2)C(c2ccc(Cl)c(Cl)c2)CC(=O)N1 (stereo not given) | 7.05% | -0.25% | 14.9% | 1.14% | 10.1% | 1.61% | 15.5% | -0.31% | 1.37% | 1.87%
COc1cc(C)c(NC(=O)CN(C)C)cc1Nc1nc(Nc2cccc(F)c2C(N)=O)c2cc[nH]c2n1 | 4.27% | -0.32% | 4.12% | 1.09% | 0.73% | 0.37% | -2.24% | 2.17% | 16.7% | 3.26%
CCCN1CCC(Oc2cc(Nc3nc(Nc4cccc(F)c4C(N)=O)c4cc[nH]c4n3)c(OC)cc2Cl)CC1 | 6.28% | 7.21% | 9.7% | 0.4% | -0.28% | -0.51% | 0.24% | 3.19% | 23.1% | 0.13%
Cc1nnc(-c2ccc(C)c(-c3ccc(C(=O)Nc4cccc(C#N)c4)cc3)c2)o1 | 2.95% | 2.98% | 2.37% | 0.93% | 1.01% | 2.39% | 4.23% | 0.65% | 0.26% | 1.97%
COc1ccccc1Nc1ncc(-c2ccccc2)o1 | 4.09% | -0.18% | -4.21% | -0.58% | 3.87% | 2.96% | 4.49% | -0.11% | -0.14% | 3.16%
NCc1ccc(-c2nc(-c3ccc(Cl)c(O)c3)c(-c3ccncc3)[nH]2)cc1 | 3.06% | 1.84% | 3.79% | 0.1% | 0.59% | -0.21% | 1.33% | 0.15% | 0.23% | 0.76%
O=C(Nc1n[nH]c2nc(-c3ccco3)c(Br)cc12)C1CC1 | 5.5% | -2.45% | 4.11% | 3% | 12.9% | 3.32% | 11.5% | 0.93% | 1.36% | 4.38%
Fc1cccc(COc2ccc(Nc3ncnc4cc(-c5ccc[nH]5)sc34)cc2Cl)c1 | 3.27% | 2.43% | 6.42% | 0.67% | 1.16% | 0.79% | 4.01% | 1.56% | 1.16% | 0.3%
CS(=O)(=O)CCNCc1ccc(-c2ccc3ncnc(Nc4ccc(OCc5cccc(F)c5)c(C(F)(F)F)c4)c3c2)o1 | 3.63% | 2.03% | 0.5% | -0.9% | -1.79% | 1.37% | 3.52% | -0.13% | 0.72% | 3.67%
NC(=O)c1cccc(Nc2nccc(Nc3cccc4[nH]ncc34)n2)c1 | 11% | 40.5% | 80.7% | 3.32% | 22% | 2.15% | 19.3% | 0.34% | 4.12% | -4.01%
